The values that follow come from the supplement of paper PMC9262897, “Low-cost anti-mycobacterial drug discovery using engineered E. coli” (Nature Communications, 2022).

Molecules are shown by their SMILES. Structures can show the parent of a compound that is named as a salt. ± gives the standard deviation of the averaged measurements.

Assay in all cases: growth (OD600 after 10 h); higher = more growth (less inhibition)
Test [1] has as its system E. coli TESEC Alr+ wild-type control. The conditions noted are these: compound 0.1 mM; raw OD600 reference: median of DMSO wells 0.241, cell-free background 0.041. How it is done:
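TESEC Mtb Alr E. coli, or the Alr+ wild-type control, in 384-well plates with Prestwick library compounds at 0.1 mM and 1% DMSO, across arabinose induction levels of 1E3 to 1E7 nM. Growth is read as OD600 after 10 h at 37 °C in triplicate biological replicates.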

The subject of test [2] is E. coli TESEC Mtb Asd. The conditions noted are these: compound 0.1 mM. How it is done: (§1)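 TESEC E. coli strains in which the native enzyme is deleted and replaced by arabinose-inducible Mtb Asd, DapB, CysH or TrpD, each grown in its selective medium. Strains were screened against the Prestwick library at 0.1 mM and 1% DMSO in 384-well format at low and high arabinose induction. Growth is read as OD600 after 10 h in triplicate.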

The test system of test [3] is E. coli TESEC Mtb DapB. Conditions: compound 0.1 mM. How it is done: as §1
Test [4] has as its system E. coli TESEC Alr+ wild-type control. The conditions noted are these: compound 0.1 mM; raw OD600 reference: median of DMSO wells 0.49, cell-free background 0.052. How it is done: (§2)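 TESEC Mtb Alr E. coli (ΔaraC ΔtolC ΔentC Δalr ΔdadX, arabinose-inducible Mtb Alr) or the Alr+ wild-type control strain, grown in defined M9-fructose medium without D-alanine in 96-well plates with Prestwick library compounds at 0.1 mM and 1% DMSO. Low Alr induction is 0.1 µM arabinose and high induction is 10 mM arabinose.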

Test [5] concerns E. coli TESEC Mtb Alr. Conditions: compound 0.1 mM. How it is done: as §2
Where [6] appears, read: arabinose induction (level): High, raw OD600 reference: median of DMSO wells 0.331, cell-free background 0.041.
The mark [7] stands for this setting: arabinose induction (level): Low, raw OD600 reference: median of DMSO wells 0.417, cell-free background 0.041.
Where [8] appears, read: arabinose induction (level): High, raw OD600 reference: median of DMSO wells […], cell-free background 0.041.
Setting [9] is: arabinose induction (level): Low, raw OD600 reference: median of DMSO wells 0.227, cell-free background 0.041.
Where [10] appears, read: arabinose 100 nM, raw OD600 reference: median of DMSO wells 0.413, cell-free background 0.052.
Setting [11] is: arabinose 10000000 nM, raw OD600 reference: median of DMSO wells […], cell-free background 0.052.

As for `CN(C)CCC[C@@]1(c2ccc(F)cc2)OCc2cc(C#N)ccc21` [Escitalopram oxalate], the growth in test [1] was 0.201 ± 0.0062; in test [2] (setting [6]) it was 0.297 ± 0.14; in test [2] (setting [7]) it was 0.398 ± 0.064; in test [3] (setting [8]) it was 0.179 ± 0.012; in test [3] (setting [9]), 0.202 ± 0.014; in test [4], 0.435 ± 0.007. For the same molecule, the growth in test [5] (setting [10]) came out at 0.412 ± 0.011; in test [5] (setting [11]) it was 0.352 ± 0.0066.

As to `CC(C)NCC(O)COc1ccc(CCOCC2CC2)cc1` (configuration not stated) [Betaxolol hydrochloride], the growth in test [1] was determined as 0.222 ± 0.0081; in test [2] (setting [6]), 0.264 ± 0.049; in test [2] (setting [7]) it was 0.359 ± 0.069; in test [3] (setting [8]) it was 0.235 ± 0.026; in test [3] (setting [9]) it was 0.246 ± 0.011; in test [4], 0.562 ± 0.028. Further, the figures for the growth in test [5] (setting [10]) and in test [5] (setting [11]) were 0.404 ± 0.011 and 0.341 ± 0.014, respectively.

With `CCN(CC)CCNC(C(=O)OCCC(C)C)c1ccccc1` (configuration not stated) [Camylofine chlorhydrate], the growth is 0.198 ± 0.0073 in test [1]; 0.228 ± 0.046 in test [2] (setting [6]); 0.372 ± 0.11 in test [2] (setting [7]); 0.153 ± 0.013 in test [3] (setting [8]); 0.171 ± 0.016 in test [3] (setting [9]); 0.559 ± 0.084 in test [4]. Besides, the growth in test [5] (setting [10]) was 0.406 ± 0.012; in test [5] (setting [11]), 0.341 ± 0.012.

With `O=C1NCN(c2ccccc2)C12CCN(CCCC(c1ccc(F)cc1)c1ccc(F)cc1)CC2` [Fluspirilen], the growth came out at 0.0416 ± 0.0009 in test [1]; 0.0816 ± 0.034 in test [2] (setting [6]); 0.0703 ± 0.0098 in test [2] (setting [7]); 0.167 ± 0.014 in test [3] (setting [8]); 0.19 ± 0.021 in test [3] (setting [9]); 0.055 ± 0.0016 in test [4]. Moreover, the growth in test [5] (setting [10]) amounted to 0.0516 ± 0.00059; in test [5] (setting [11]), 0.0605 ± 0.008.

As for `CC(C)(C)C(=O)OCOC(=O)[C@@H]1N2C(=O)[C@@H](/N=C/N3CCCCCC3)[C@H]2SC1(C)C` [Pivmecillinam hydrochloride], the growth amounted to 0.184 ± 0.0062 in test [1]; 0.323 ± 0.028 in test [2] (setting [6]); 0.363 ± 0.022 in test [2] (setting [7]); 0.218 ± 0.022 in test [3] (setting [8]); 0.222 ± 0.024 in test [3] (setting [9]); 0.509 ± 0.096 in test [4]. Further, the growth in test [5] (setting [10]) came to 0.4196 ± 0.0028; in test [5] (setting [11]), 0.344 ± 0.012.

With `CNCCC=C1c2ccccc2CCc2ccccc21` [Nortriptyline hydrochloride], the growth amounted to 0.188 ± 0.014 in test [1]; 0.137 ± 0.0013 in test [2] (setting [6]); 0.179 ± 0.0089 in test [2] (setting [7]); 0.185 ± 0.025 in test [3] (setting [8]); 0.195 ± 0.04 in test [3] (setting [9]); 0.46 ± 0.061 in test [4]. Moreover, the growth was determined as 0.4083 ± 0.0029 in test [5] (setting [10]) and 0.264 ± 0.013 in test [5] (setting [11]).

Take `CC(=O)Oc1cc(C(F)(F)F)ccc1C(=O)O` [Triflusal]: the growth in test [1] was determined as 0.224 ± 0.0053; in test [2] (setting [6]), 0.218 ± 0.009; in test [2] (setting [7]), 0.367 ± 0.082; in test [3] (setting [8]), 0.207 ± 0.0034; in test [3] (setting [9]), 0.206 ± 0.015; in test [4], 0.555 ± 0.033. Moreover, the growth amounted to 0.376 ± 0.011 in test [5] (setting [10]) and 0.315 ± 0.011 in test [5] (setting [11]).

For the molecule `O=C(O)[C@H]1/C(=C/CO)O[C@@H]2CC(=O)N21` [Clavulanate potassium salt], the growth in test [1] stood at 0.155 ± 0.0016; in test [2] (setting [6]) it was 0.535 ± 0.033; in test [2] (setting [7]), 0.387 ± 0.062; in test [3] (setting [8]), 0.182 ± 0.0081; in test [3] (setting [9]), 0.164 ± 0.012; in test [4], 0.04737 ± 0.00042. For the same molecule, the growth in test [5] (setting [10]) was found to be 0.0839 ± 0.04; in test [5] (setting [11]), 0.101 ± 0.017.

`CCCCOc1ccc(C(=O)CCN2CCCCC2)cc1` [Dyclonine hydrochloride]: the growth was 0.208 ± 0.004 in test [1]; 0.269 ± 0.064 in test [2] (setting [6]); 0.252 ± 0.01 in test [2] (setting [7]); 0.149 ± 0.0069 in test [3] (setting [8]); 0.176 ± 0.012 in test [3] (setting [9]); 0.449 ± 0.034 in test [4]. For the same molecule, the growth in test [5] (setting [10]) worked out at 0.408 ± 0.0048; in test [5] (setting [11]), 0.355 ± 0.033.
